Most compounds without a hit are left out; they make up all but 2.4% or so of the library.
D2 PAM-1 = Beta-Arrestin HTS for Positive Allosteric Modulators of the Human D2 Dopamine Receptor: Potentiators; hit rate 0.23% among 360,000; DiscoveRx D2 beta-arrestin cells, luminescence, 90 min; 100% = 57 uM dopamine signal; potentiation, % (no concentration beside the values); in the data active = potentiation above about 50%
Target sequence (P14416 whole entry, looked up): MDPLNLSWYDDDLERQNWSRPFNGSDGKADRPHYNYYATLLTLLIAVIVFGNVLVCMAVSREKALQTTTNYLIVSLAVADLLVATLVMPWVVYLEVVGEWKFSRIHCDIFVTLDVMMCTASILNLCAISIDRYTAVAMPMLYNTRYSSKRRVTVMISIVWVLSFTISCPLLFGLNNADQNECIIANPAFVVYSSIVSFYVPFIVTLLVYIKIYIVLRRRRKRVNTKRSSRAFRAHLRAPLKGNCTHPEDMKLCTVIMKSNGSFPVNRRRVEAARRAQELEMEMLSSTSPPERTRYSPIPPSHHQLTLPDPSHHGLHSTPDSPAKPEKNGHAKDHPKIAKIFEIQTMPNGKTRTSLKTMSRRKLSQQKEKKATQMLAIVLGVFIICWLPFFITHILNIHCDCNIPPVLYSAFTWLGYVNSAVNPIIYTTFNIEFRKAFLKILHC
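PathHunter D2 cells, attached overnight at 37 deg C, received compound in DMSO plus dopamine at EC20 (50 nM final) for 90 min at 37 deg C. Beta-arrestin recruitment was read as luminescence after 1 h with detection reagent at ambient temperature.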
D2 PAM-2 = HTS Assay for Positive Allosteric Modulators of the Human D2 Dopamine Receptor: Primary Screen for Potentiators; HEK293 T-REx D2, calcium flux, EC20 dopamine potentiation; D(2) dopamine receptor (Homo sapiens), P14416; hit rate 0.34% among 340,000; potentiation, % at 10 µM;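 active = potentiation over 3 SD above the plate norm, cut at about 30% in these data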; note: 0% is about no effect
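Using a no-wash calcium dye in inducible, force-coupled HEK293 Trex cells expressing D2, we tracked fluorescence each second for 180 s after compound, then for 180 s after EC20 dopamine to detect augmented signalling.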
D2 ag-1 = Beta-Arrestin HTS for Positive Allosteric Modulators of the Human D2 Dopamine Receptor: Agonists | D(2) dopamine receptor (Homo sapiens), P14416 | DiscoveRx PathHunter D2 beta-arrestin, luminescence, 90 min; 100% = 57 uM dopamine signal | activation, % (test concentration not listed) | hit rate 0.084% among 360,000; in the data active = activation above about 40%
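Agonist mode: compounds alone added to overnight-plated D2 PathHunter cells for 90 min at 37 C, with 57 uM final dopamine (EC100) defining full response. Beta-arrestin recruitment detected by chemiluminescent reagent, read after 1 h at ambient temperature.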
D2 ag-2 = HTS Assay for Allosteric Agonists of the Human D2 Dopamine Receptor: Primary Screen for Agonists; D(2) dopamine receptor (Homo sapiens), P14416; HEK293 T-REx D2 cells, calcium flux agonist mode; activation, % at 2 µM; hit rate 0.53% among 340,000;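 active = activation over 3 SD above normal in the single-dose calcium agonist read, cut at about 30% in these data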; note: 0% is about no effect
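HEK293 Trex D2 cells, tetracycline-induced, o/n 30 C 5% CO2; no-wash Ca dye, RT 30–90 min; 10-cycle baseline, 23 nl cpd added, kinetic Ca read 180 s; agonist hits = positive Ca response.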
D2 antag = HTS Assay for Allosteric Antagonists of the Human D2 Dopamine Receptor: Primary Screen for Antagonists. inhibition, % at 10 µM. AID 485344, 2010. hit rate 2% among 340,000. HEK293 TREx D2 cells, calcium flux, dopamine EC80. D(2) dopamine receptor (Homo sapiens), P14416; in the data active = inhibition above about 30%; inactive = below that, where a call was filed; note: 0% is about no effect
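Tetracycline-induced HEK293 TREx cells expressing D2 receptor forced-coupled to calcium signalling, loaded with no-wash calcium dye. Compounds added and calcium flux read 180 s, then dopamine added at EC80 and read a further 180 s.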
* marks the source's active call; other numbers are inactive results.

Results for COc1ccccc1OCc1ccc(C(=O)N2CCN(C(=O)c3ccco3)CC2)cc1 ?
D2 PAM-1: -7.9; D2 PAM-2: -6.4; D2 ag-1: 1.5; D2 ag-2: 0.0; D2 antag: 35.4*

How did Cc1ccc(CN2C(=O)C3(SCC(=O)N3c3ccc(C)c(C)c3)c3ccccc32)cc1 (stereo not drawn) do in these assays?
D2 PAM-2: -2.9; D2 ag-2: -0.4

Results for CCOc1ccccc1N(CC(=O)NCCSc1ccccc1)S(=O)(=O)c1ccccc1 ?
D2 PAM-2: 5.9; D2 ag-2: 1.4

How did O=C(CCc1nc(-c2ccccc2)no1)NCc1ccco1 do in these assays?
D2 PAM-1: -1.8; D2 PAM-2: 12.7; D2 ag-1: -2.1; D2 ag-2: 0.5; D2 antag: 9.1

What do the screens show for `COc1ccc(-c2n[nH]c3c2cnc2ccc(F)cc23)cc1`?
D2 PAM-2: -5.1; D2 ag-2: -0.7

What do the screens show for `CN1CCN(C2=Cc3ccccc3Sc3cc(F)ccc32)CC1`?
D2 PAM-1: -34.0; D2 PAM-2: -25.6; D2 ag-1: -0.6; D2 ag-2: -0.7; D2 antag: 80.0*

Results for O=C(CSc1nnc(-c2ccccc2)c(-c2ccccc2)n1)NCc1ccco1 ?
D2 PAM-1: -3.4; D2 PAM-2: 6.5; D2 ag-1: -3.2; D2 ag-2: 0.4; D2 antag: 40.0*

Results for COc1ccc(C(=O)CC(C(=O)O)c2ccc(OC)c(OC)c2)cc1OC (stereo not drawn) ?
D2 PAM-1: -7.2; D2 ag-1: -9.6

What do the screens show for `CCc1ccc(N2CCN(CCNC(=O)Nc3ccccc3)CC2)cc1`?
D2 PAM-1: 10.2; D2 ag-1: 7.6; D2 antag: 73.5*

How did COc1ccc(CN2CCNC(=O)C2CC(=O)NC2CCCC2)c(OC)c1 (stereo not drawn) do in these assays?
D2 PAM-1: -5.7; D2 PAM-2: 106.8*; D2 ag-1: -1.4; D2 ag-2: -0.3; D2 antag: -26.9

Results for COc1cc(OC)c2cc(C(=O)N/N=C/c3cccc(OC)c3O)[nH]c2c1 ?
D2 PAM-1: 19.8; D2 PAM-2: 9.8; D2 ag-1: -2.6; D2 ag-2: -0.8; D2 antag: -10.0

Results for COc1ccc(Nc2nc(Cl)nc(Nc3ccc(OC)cc3OC)n2)c(OC)c1 ?
D2 PAM-1: -3.5; D2 PAM-2: -6.1; D2 ag-1: 6.3; D2 ag-2: 0.2; D2 antag: 51.3*

Results for COc1ccc(CCNC(=O)C(C)n2nc(C)c3sc4ccccc4c3c2=O)cc1OC (stereo not drawn) ?
D2 PAM-2: 3.7; D2 ag-2: 0.6

Results for COc1ccc(-c2noc(CSc3nnc(-c4ccncc4)n3-c3ccc(C)cc3)n2)cc1 ?
D2 PAM-2: -2.7; D2 ag-2: 2.9

How did CC(CCc1ccccc1)NC(=O)CSc1n[nH]c(-c2ccc(F)cc2)n1 (stereo not drawn) do in these assays?
D2 ag-2: -0.1

How did NNc1nc(Nc2ccc([N+](=O)[O-])cc2)nc(N2CCCCCC2)n1 do in these assays?
D2 PAM-1: -36.3; D2 PAM-2: 5.3; D2 ag-1: -2.2; D2 ag-2: 2.0; D2 antag: -2.3

How did O=C(C1CCC(Cn2c(=O)c3sccc3n(Cc3ccccc3)c2=O)CC1)N1CCCCC1 (stereo not drawn) do in these assays?
D2 PAM-2: 13.5; D2 ag-2: 0.1

What do the screens show for `COc1ccccc1-n1cnc2c(c1=O)c1nc3ccccc3nc1n2-c1ccc(C)cc1`?
D2 PAM-1: -14.0; D2 PAM-2: 32.7*; D2 ag-1: -3.8; D2 ag-2: -1.6; D2 antag: -24.0

How did CC(=O)c1ccc(NS(=O)(=O)c2ccc(Br)s2)cc1 do in these assays?
D2 PAM-2: 16.8; D2 ag-2: -0.2

High-throughput results deposited in PubChem BioAssay by National Center for Advancing Translational Sciences (NCATS).
